Screening results: PubChem, several laboratories
S1P4 ag = human S1P4 receptor agonism. O95977. S1P4-expressing cell line, agonist reporter assay. activation, % at 4.98 µM. hit rate 0.35% among 220,000; in the data active = activation above about 11%;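 note: 0% = DMSO vehicle and 100% = reference agonist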
Target sequence (O95977 whole entry, looked up): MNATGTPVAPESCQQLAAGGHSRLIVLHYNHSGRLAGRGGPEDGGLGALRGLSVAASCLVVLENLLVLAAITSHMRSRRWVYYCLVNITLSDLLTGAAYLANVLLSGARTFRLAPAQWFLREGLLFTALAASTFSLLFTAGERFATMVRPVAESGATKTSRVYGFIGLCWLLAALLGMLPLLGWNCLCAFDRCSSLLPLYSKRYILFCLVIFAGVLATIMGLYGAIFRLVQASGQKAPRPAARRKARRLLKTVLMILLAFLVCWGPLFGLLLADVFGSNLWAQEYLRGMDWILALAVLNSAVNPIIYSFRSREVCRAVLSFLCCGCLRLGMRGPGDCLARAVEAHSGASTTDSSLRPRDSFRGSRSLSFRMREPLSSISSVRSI
S1P4 antag = antagonists of human S1P4 receptor | O95977 | S1P4-expressing cells, antagonist mode, reporter read-out | inhibition, % at 4.98 µM | hit rate 0.26% among 220,000; in the data active = inhibition above about 29%;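 note: 0% = wells stimulated with agonist and 100% = vehicle wells without agonist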
S1P3 antag = blocks the human S1P3 receptor; Q99500; hit rate 0.27% among 170,000; AID 485; CHO S1P3 NFAT-BLA reporter, FRET fluorescence, antagonist mode; inhibition, % at 4.98 µM;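 active = inhibition above the plate cutoff, the mean inhibition of test wells on that plate plus 3 SD, cut at about 28% in these data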;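 note: cells challenged with S1P at its EC80 of 0.8 µM; blue over green emission ratio from cleaved BLA substrate after 4 h stimulation; 0% = S1P-stimulated wells and 100% = unstimulated DMSO-only wells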
HSF-1 act = increases HSF-1 driven luciferase reporter signal | NIH3T3-HGL HSF-1 luciferase reporter, MG132, 8 h; 100% = twice DMSO control signal | activation, % at 9 µM | hit rate 1.7% among 300,000;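 active = mean replicate activation of at least 50% with a set share of replicates each reaching 50%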;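 note: 0% = median of the neutral control wells and 100% = twice that signal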
HSF1 inh = HSF1 inhibition. activity change, negative = inhibition, % at 7.5 µM (by protocol). AID 2098. NIH3T3-HGL HSE-luciferase, MG132-induced, luminescence 8 h; hits give low values. hit rate 0.77% among 300,000;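 active = more than half of replicate wells show activity change below -50%, luminescence cut by over half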;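 note: luciferase reports HSF-1 transcriptional activity via heat shock element; 0% = median of DMSO wells and -100% = zero luminescence signal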
Hsp70 activator = switches on Hsp70 transcription; HeLa Hsp70 promoter luciferase reporter, luminescence; scaled: vehicle 0, proteasome-inhibitor control 100%; activation, % at 10 µM; hit rate 0.04% among 200,000; AID 1203;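 active = activation above the mean across all tested compounds plus 3 SD, cutoff set per campaign, cut at about 5.5% in these data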;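 note: 100% = MG132 at 30 µM as the positive control and 0% = DMSO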
* marks the source's active call; other numbers are inactive results. Compounds with a hit are over-represented: about 2.9% of the library has one in this group of screens.

Screening CCCCC1=NN(C(=O)c2ccco2)C(O)(C(F)(F)F)C1 (stereo not given) returned S1P4 ag -0.8, S1P4 antag -2.6, S1P3 antag -3.7, HSF-1 act -9.7, HSF1 inh -7.8 and Hsp70 activator 0.1.
`Cc1ccccc1OCc1nc2ccccc2[nH]1` gave S1P4 ag 0.3, S1P4 antag -8.8, S1P3 antag 3.1, HSF-1 act 31.0, HSF1 inh 13.2 and Hsp70 activator 0.3.
For Cc1ccc(NC(=S)NC2CC3CCC(C2)N3Cc2ccco2)c(C)c1 (stereo not given) the results were S1P4 ag 0.0, S1P4 antag 3.7, HSF-1 act 4.2, HSF1 inh 4.8 and Hsp70 activator -0.3.
`Cc1cc(NC(=O)/C=C/c2ccc(F)cc2)n(-c2nc3ccccc3[nH]2)n1` gave S1P4 ag -1.6, S1P4 antag 2.1, S1P3 antag -16.3, HSF-1 act 45.8, HSF1 inh 7.0 and Hsp70 activator -0.3.
Screening Cc1onc(-c2ccccc2Cl)c1C(=O)Nc1ccc(OCC(=O)N2CCOCC2)cc1 returned S1P4 ag 0.3, S1P4 antag 7.2, S1P3 antag 21.5, HSF-1 act -87.4, HSF1 inh -84.9* and Hsp70 activator -0.2.
Cc1ccc(S(=O)(=O)N(C)C)cc1NC(=O)COC(=O)/C=C/c1ccc2ccccc2n1 was read as HSF-1 act 76.3* and HSF1 inh 52.0.
For Cc1ccc(CC2SC(=Nc3ccccc3)N(c3ccccc3)C2=O)cc1 (stereo not given) the results were S1P4 ag -0.1, S1P4 antag -20.3, S1P3 antag 15.8, HSF-1 act 59.2*, HSF1 inh 25.6 and Hsp70 activator -0.5.
Screening COc1cccc(NC(=O)c2cc3cccc(OC)c3o/c2=N\O)c1 returned HSF-1 act 59.4* and HSF1 inh 18.5.
For CCc1cccc(NC(=O)COC(=O)/C=C/c2cccs2)c1 the results were HSF-1 act -62.5 and HSF1 inh -51.5*.
For CCc1ccccc1NC(=O)CCS(=O)(=O)c1ccc(OC)cc1 the results were HSF-1 act -84.1 and HSF1 inh -79.4*.
`Cc1ccc(Cn2c(Sc3ncccn3)nc3c2c(=O)[nH]c(=O)n3C)cc1` gave S1P4 ag 1.4, S1P4 antag -21.3, HSF-1 act -72.8, HSF1 inh -65.0* and Hsp70 activator -0.1.
COc1ccc(OC)c(C2C(C(C)=O)=C(O)C(=O)N2Cc2cccnc2)c1 (stereo not given) was read as S1P4 ag 2.3, S1P4 antag 15.3, S1P3 antag -15.6, HSF-1 act 11.8, HSF1 inh -5.1 and Hsp70 activator -0.2.
`Cc1nn(-c2ccccc2)c(N)c1C(c1ccccc1)c1c(C)nn(-c2ccccc2)c1N` gave S1P4 ag -0.7, S1P4 antag -9.8, S1P3 antag 16.8, HSF-1 act 78.8*, HSF1 inh 63.3 and Hsp70 activator -0.3.
`Cc1nc(N2CCN(C(c3ccccc3)c3ccccc3)CC2)nc2c1C(=O)CCC2` gave S1P3 antag -56.0.
`O=C1C2CCCCC2C(=O)N1Cc1ccccc1` (stereo not given) gave S1P4 ag 2.4, S1P4 antag -26.4, S1P3 antag -2.2, HSF-1 act 67.8*, HSF1 inh 20.0 and Hsp70 activator 0.0.
`O=C(N/N=C/c1ccc(-c2cccc([N+](=O)[O-])c2)o1)[C@H]1C[C@@H]1c1ccccc1` gave S1P4 ag -1.5, S1P4 antag -0.5, S1P3 antag 13.0, HSF-1 act -18.1, HSF1 inh -0.9 and Hsp70 activator -0.2.
CC(OC(=O)c1c2c(nc3ccccc13)/C(=C\c1ccc3c(c1)OCO3)CCC2)C(=O)Nc1ccc(S(N)(=O)=O)cc1 (stereo not given) was read as S1P4 ag -0.7, S1P4 antag -24.2, S1P3 antag 3.1 and Hsp70 activator -0.4.
`CC(=O)c1sc(NC(=O)C=C(C)C)nc1C` gave S1P4 ag 0.2, S1P4 antag -4.3, S1P3 antag -6.7, HSF-1 act 21.6, HSF1 inh 14.1 and Hsp70 activator 0.1.
Screening O=C(/C=C/c1ccc2c(c1)OCO2)Nc1ccc(Cl)cn1 returned S1P4 ag -1.1, S1P4 antag -9.7, S1P3 antag -10.3, HSF-1 act 84.8*, HSF1 inh 35.9 and Hsp70 activator 0.2.
`CC(=O)c1cccc(NC(=S)N2c3ccccc3CC2C)c1` (stereo not given) gave S1P4 ag 1.3, S1P4 antag -6.2, S1P3 antag 4.6, HSF-1 act 25.8, HSF1 inh 12.1 and Hsp70 activator 0.3.
For COc1cc(/C=N/NC(=O)COc2ccc([N+](=O)[O-])cc2)ccc1OCC(=O)N1CCOCC1 the results were HSF-1 act 4.5 and HSF1 inh 2.4.
Screening COC(=O)c1sc(NC(=O)/C=C/c2ccc(C)o2)nc1C returned S1P4 ag 6.6, S1P4 antag 7.5, S1P3 antag 13.4, HSF-1 act 57.0*, HSF1 inh 28.4 and Hsp70 activator 0.1.
`CCCCNC(=O)CNC(=S)N(Cc1ccccc1)Cc1cccs1` gave S1P4 ag -0.6, S1P4 antag 6.6, S1P3 antag 3.3, HSF-1 act -78.6, HSF1 inh -71.3* and Hsp70 activator -0.4.
For CC1(C)Cc2cccc(OCC(=O)Nc3cc(C(F)(F)F)ccc3N3CCOCC3)c2O1 the results were S1P4 ag 1.1, S1P4 antag -5.6, HSF-1 act 8.3, HSF1 inh 2.7 and Hsp70 activator 0.0.
Cc1nnc(SCC(=O)c2ccc(Br)cc2)s1 was read as S1P4 ag 1.0, S1P4 antag -8.2, S1P3 antag -0.1, HSF-1 act 66.6*, HSF1 inh 49.3 and Hsp70 activator 0.2.
O=C1C=C(Nc2ccccc2)c2ccccc2C1=O was read as S1P4 ag 1.5, S1P4 antag -9.2, S1P3 antag -15.5, HSF-1 act 48.6, HSF1 inh 47.0 and Hsp70 activator 0.0.
`CC(C)NC(=S)N/N=C/c1ccc(C(C)(C)C)cc1` gave S1P4 ag -0.8, S1P4 antag -2.2, S1P3 antag -3.3, HSF-1 act 15.8, HSF1 inh 6.6 and Hsp70 activator 0.0.
Screening COc1cc(/C=N/NC(=O)Cn2nc([N+](=O)[O-])cc2C)cc(Br)c1OCc1ccccc1 returned S1P4 ag 1.7, S1P4 antag -10.2, HSF-1 act 39.5, HSF1 inh 7.7 and Hsp70 activator -0.2.
For Cc1ccc(S(=O)(=O)Nc2ccccc2-c2ccccc2NS(=O)(=O)c2ccc(C)cc2)cc1 the results were S1P4 ag -1.6, S1P4 antag -8.0, HSF-1 act 8.5, HSF1 inh 3.2 and Hsp70 activator -0.2.
For O=C(O)c1ccc(-c2ccc(-c3ccccc3)cc2)s1 the results were HSF-1 act -50.9 and HSF1 inh -50.7*.
Screening C(=N\Nc1nn[nH]n1)/c1ccccc1 returned S1P4 ag 0.8, S1P4 antag -11.9, HSF-1 act -11.0, HSF1 inh -8.3 and Hsp70 activator -0.2.
For COc1ccc(OCC(=O)Nc2ccccc2O)cc1 the results were S1P4 ag 1.1, S1P4 antag 2.1, HSF-1 act 74.5*, HSF1 inh 34.4 and Hsp70 activator -0.3.
`CCOc1cc(/C=C2\CCCc3c2nc2ccccc2c3C(=O)O)ccc1OC` gave HSF-1 act 56.4* and HSF1 inh 17.9.
